High-throughput results from PubChem BioAssay.
12-LOX inh – blocks human arachidonate 12S-lipoxygenase | purified 12hLO, xylenol orange hydroperoxide absorbance | Potency, µM (doses to about 108 µM), without a hit: top-dose activity change, negative = inhibition, actives largely listed as inhibitors | 1.1% of 580,000 active | P18054 | AID 1671190; also: % is scaled to controls: 0 for no effect and ±100 for the full control effect
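Purified human 12hLO (150 nM final) in 25 mM Hepes, 0.01% Triton X-100, pH 7.0 was preincubated 15 min at room temperature with compound. Then 40 uM arachidonic acid was added, 30 min. Hydroperoxide was read by Fe-XO absorbance ratio 573/405 nm.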
TDP1 block – inhibitors of human tyrosyl-DNA phosphodiesterase TDP1 | Q9NUW8 | recombinant TDP1, AlphaScreen DNA substrate cleavage | Potency, µM (doses to about 130 µM), without a hit: at the highest dose activity change, negative = inhibition, actives largely listed as inhibitors | 0.28% of 350,000 active | AID 485290; also: % is scaled to controls: 0 for no effect and ±100 for the full control effect; nearly all actives have a fitted effect of over 40% in size
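Signal: AlphaScreen proximity between streptavidin donor and anti-FITC acceptor beads on intact substrate. Reaction: Tdp1 1 nM, substrate 15 nM final, 5 min RT after 15 min compound preincubation.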
Rango complex inh – prevents formation of the Rango-importin beta complex; Q14974; Rango CFP/YFP FRET sensor + importin beta, 45 min; Potency, µM (series often up to 92.2 µM), for the others: at the top dose inhibition of complex formation; 0.031% of 340,000 active; AID 540263; calls by dose curve;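 also: 0% = DMSO wells and 100% = buffer wells lacking importin beta; nearly all actives have a fitted effect of over 15% in size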
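Inhibition scored from the CFP 486 nm/YFP 530 nm FRET ratio 45 min after adding 0.125 microM importin beta to 50 nM Rango biosensor preincubated 5 min with compound (room temperature, PBS with DTT, Tween-20, BSA). No-importin wells as positive control.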
ClpP mod – qHTS Assay for Activators of ClpP. ATP-dependent Clp protease proteolytic subunit (Bacillus subtilis (strain 168)), P80244. purified B. subtilis ClpP, FRET peptide cleavage, 20 min. Potency, µM (doses to about 57.5 µM), without a hit: at the top dose activity change, negative = active. 1.9% of 340,000 active. AID 651965, 2013; active = well fitted falling curve with a large enough effect; inconclusive = small, poorly fitted or top-dose-only effect; inactive = no such curve, though single readings can be large or run the other way; also: the source files actives as falling curves though it sought activators and does not explain the sign; nearly all actives have a fitted effect of over 65% in size
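Purified B. subtilis ClpP, 10 microg/mL final in Tris/HCl pH8 with KCl, BSA, glycerol and Tween-20, cleaved an Abz/nitrotyrosine-quenched decapeptide. Fluorescence (ex 320, em 430) was read at 0 and 20 min at room temperature. Delta was normalized to 5.8 microM ADEP and DMSO/no-enzyme controls.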
Rango release inh – inhibition of RanGTP-driven Rango-importin beta dissociation | AID 540253 | O95149+P62826 | 0.071% of 340,000 active | Biochemical FRET Rango-importin beta, RanGTP-induced dissociation | Potency, µM (highest dose often 46.1 µM), for the others: at the highest dose activity change, negative = inhibition; calls by dose curve; also: % of control where 0% means no effect; nearly all actives have a fitted effect of over 45% in size
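Compounds preincubate 5 min with complex of recombinant Rango and importin beta in PBS with 1 mM DTT. Ran (0.6 uM) loaded with 2 mM GTP plus 0.2 uM RCC1 starts dissociation; FRET is recorded 45 min later.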
TSG101-PTAP inh – blocks PTAP/TSG101 interaction to inhibit HIV-1 budding. Q99816. Fluorescence polarization, FITC-PTAP peptide / Tsg101 binding. Potency, µM (highest dose often 115 µM), inactives show at the top dose activity change, negative = inhibition, usual class: inhibitors. 340,000 tested, under 10 active. AID 493005; active = well fitted inhibition curve with a large enough effect in the main read-out, with a control signal flat, not every such curve was filed as active; inconclusive = small, poorly fitted or top-dose-only effect, or effect the other way, or a change in a side signal; inactive = no such curve, though single readings can be large or run the other way; also: % of control where 0% means no effect
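Fluorescence anisotropy tracks displacement of a FITC-tagged PTAP peptide (50 nM) from the Tsg101 binding domain (10 uM), following a 20 min room-temperature incubation at pH 7.5.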
Numbers without * were called inactive; ? = inconclusive; . = no result given; ! = not active in a repeat; [ ] = dose if it differs, or a comment. Most compounds without a hit are left out; they make up all but 2.4% or so of the library. Unless noted, calls follow the shape of the dose curve; as a rule, active = well fitted curve in the direction sought with a large enough effect; inconclusive = small, poorly fitted or top-dose-only effect, or another doubt; inactive = no such curve, though single readings can be large; an effect the other way counts as inactive or inconclusive. Potency is read from the fitted curve at half-maximal effect.

SMILES	12-LOX inh	TDP1 block	Rango complex inh	ClpP mod	Rango release inh	TSG101-PTAP inh
Cc1cc(C)cc(NC(=O)CCc2c(C)nc3c4cccnc4nn3c2C)c1	-25.2%	6.4%	.	3.9%	.	.
COc1ccc(Cn2nnnc2C(c2cc3cccc(C)c3[nH]c2=O)N2CCOCC2)cc1 (stereo unspecified)	-25.5%	2.0%	?	-19.7%	-16.2%	-3.9%
O=C(c1cccc(OC2CN(CC3CC=CCC3)C2)c1)N1CCOCC1 (stereo unspecified)	28.0%	.	.	.	.	.
CC(/C=C/C=C(C)/C=C/C(=O)O)=C\C=C\C=C(C)\C=C\C=C(C)\C=C\C(=O)O	.	2.82µM*	.	.	.	.
CCCN1C(=O)c2ccccc2NC1c1cc(OC)c(OC)c(OC)c1 (stereo unspecified)	-2.8%	2.6%	-0.8%	17.8µM*	-4.0%	-4.3%
S=c1[nH]nc(-c2ccc(Cl)cc2)n1/N=C/C=C/c1ccco1	14.1µM*	4.8%	-0.8%	.	13.6%	2.3%
O=c1ncn(Cc2ccccc2)c2ccc(-c3ccc(F)cc3F)nc12	65.7%[176 µM]	.	.	.	.	.
COc1ccc(NC(=O)c2cc(-c3ccco3)nc3ccccc23)cc1	?	.	0.0%	0.2%	-7.4%	0.3%
COc1ccc(NC(=O)CCS(=O)(=O)c2cc3c4c(c2)CCN4C(=O)CC3)cc1OC	?	2.6%	.	-2.1%	.	.
Cc1cc(=O)oc2cc(NC(=O)Cc3ccccc3F)ccc12	39.8µM*	.	.	.	.	.
CCOC(=O)C1=C(C)C(c2cccc(Oc3ccccc3)c2)NC(=S)N1 (stereo unspecified)	39.8µM*	2.6%	3.3%	.	0.9%	-5.2%
CSc1nsc(SCC(=O)Nc2ccc(O)c(C(=O)O)c2)n1	39.8µM*	0.4%	-3.2%	?	-3.6%	-4.8%
Cc1nn(Cc2ccccc2)c(C)c1NC(=O)CCCn1nc(C)c([N+](=O)[O-])c1C	-7.4%	-1.1%	3.2%	28.2µM*	0.2%	-4.1%
Cc1nnc(SCC(=O)Nc2sc3c(c2C#N)CCC(C)C3)n1Cc1ccccc1 (stereo unspecified)	20µM*	.	.	.	.	.
COc1cc(/C=N/NC(=O)CCN2CCN(C)CC2)cc2c1OCO2	-25.0%	3.0%	-2.7%	15.8µM*	-0.2%	.
Cc1cc(C)c(-c2cc(C(F)(F)F)no2)c(=O)[nH]1	16.9%	5.0%	?	17.8µM*	-8.4%	.
CC(C)C[C@@H](NC(=O)C1=C[C@@H](NC(=O)c2cccs2)[C@@H](O)[C@H](O)C1)C(N)=O	7.9%[176 µM]	.	.	.	.	.
CC(C)c1ccc2oc(-c3cc(N)ccc3O)nc2c1	?	12.3%	-3.9%	1.9%	-16.5%	-6.8%
c1ccc(Cn2c(-c3ccccc3)nc3nc4ccccc4nc32)cc1	-1.1%	-13.3%	4.4%	31.6µM*	24.6%	-1.7%
O=C(CCN1C(=O)/C(=C/c2ccc3c(c2)OCO3)SC1=S)Nc1ccc(C(=O)O)cc1	?	.	3.4%	.	-2.5%	-4.0%
CCOC(=O)c1cc(-c2ccccc2)sc1NC(=O)c1ccc(OC)c(OC)c1	11.2µM*	.	11.7%	-1.6%	6.0%	-0.9%
CCN1C(=O)N[C@@H](c2cccc(C(F)(F)F)c2)C(C(C)=O)=C1C	5.8%	4.9%[21 µM]	1.5%	-0.7%	0.1%	-6.9%
NC(=O)COc1ccc(Cl)cc1Br	23.2%	.	.	.	.	.
Cc1cccc(NC(=O)CSc2nc(-c3ccco3)nc3cc(=O)[nH]n23)c1	10.0%	44.7µM*	.	-0.9%	.	.
CC(C)OCc1ccc(CNC(=O)CNC(=O)C2CCCC2)cc1	49.1%	.	.	.	.	.
SMILES	12-LOX inh	TDP1 block	Rango complex inh	ClpP mod	Rango release inh	TSG101-PTAP inh
Cc1cc(=O)oc2cc(NC(=O)C(C)Oc3cccc(Cl)c3)ccc12 (stereo unspecified)	-18.2%	0.7%	1.2%	10µM*	-0.6%	-0.1%
CCc1nc(NCC2CCCO2)c(C#N)c2c1COC(C)(C)C2 (stereo unspecified)	?	0.0%	5.0%	13.0%	-12.8%	-1.4%
COC(=O)c1ccc2c(c1)nc1n2[C@@H](CNCc2ccncc2)COC1	2.9%[176 µM]	.	.	.	.	.
Cc1ccc(Oc2ccc(/C=N/O)cn2)cc1	-15.1%	1.0%	1.0%	15.8µM*	7.5%	-5.6%
Cc1cc(C)cc(N2C(=O)N(c3ccccc3C)C3CS(=O)(=O)CC32)c1 (stereo unspecified)	19.2%	3.3%	-0.8%	1.1%	-2.6%	-3.6%
COc1ccc(C(=O)Nc2nc(-c3cc4ccccc4oc3=O)cs2)cc1	-28.7%	.	.	.	.	.
CC1(C)C(c2ccccc2)=NC(c2ccc(Br)cc2)N1O (stereo unspecified)	7.94µM*	-7.2%	8.3%	-3.0%	12.1%	0.3%
O=C(Nc1ccc(Cl)nc1)c1ccc2cncn2c1	31.8%[176 µM]	.	.	.	.	.
O=C1c2cc3ccccc3c(-c3ccccc3)c2C(=O)N1c1ccccn1	-19.6%	4.2%	-2.7%	31.6µM*	15.5%	-6.1%
c1ccc(CCCN2CC[C@H](c3nc4ccccc4s3)C2)cc1	-18.9%[176 µM]	.	.	.	.	.
CC1(C)CC2CC(C)(CN2C(=O)COC(=O)c2cc(Cl)cc(Cl)c2N)C1 (stereo unspecified)	1.0%	0.0%	-3.6%	31.6µM*	-15.5%	-0.7%
O=S(=O)(Nc1cccc2ccccc12)c1cccs1	-13.4%	1.1%	0.0%	-7.4%	0.3%	0.1%
Cc1ccc(/C=C/c2nnc(-c3cccc(C)c3)o2)cc1	5.9%[57.4 µM]	8.4%	3.5%	31.6µM*	4.4%	-4.0%
COc1ccc2c(Cl)c(-c3nnc(SCC(=O)c4ccccc4)n3C)sc2c1	-16.6%	89.1µM*	-2.4%	0.8%	1.6%	2.9%
COc1ccc(C(=O)n2cc(C(=O)c3cc(C)ccc3O)cn2)cc1	-19.0%	3.1%	4.9%	-3.9%	-1.5%	-3.0%
c1ccc2sc(SN3CCOCC3)nc2c1	12.6µM*!	6.9%	-0.2%	-3.7%	-4.4%	1.3%
NS(=O)(=O)c1ccc(NC(=O)CSc2nnc(NC3CC3)s2)cc1	?	14.1µM*	-2.0%	-0.9%	-13.2%	-1.6%
COc1ccc(CCN2C(=O)C3C4CC(C5C(C(N)=O)=NOC45)C3C2=O)cc1OC (stereo unspecified)	18.2%	12.6µM*	-1.0%	1.6%	2.5%	-5.7%
COc1ccc(OC)c(/C=N/NC(=O)CCCC(=O)Nc2cccc(Br)c2)c1	4.3%	7.2%	-5.7%	25.1µM*	0.3%	.
CC(=O)c1ccccc1OCCCN1CCCCC1	?	-3.1%	-1.2%	-6.6%	-1.9%	-5.1%
CCNC(=O)N(C1CC1)C1CCOC2(CCN(C(=O)c3cccc4nccnc34)CC2)C1 (stereo unspecified)	31.8%	.	.	.	.	.
COc1ccc(-c2ccc(C(=O)Nc3ccc4c(c3)OCO4)c3occc23)c(C)c1	5.3%	.	.	31.6µM*	.	.
